Source: PubChem BioAssay (NCI)
About 83,000 compounds went through this panel and 20% of them were active in at least one assay; those are over-represented in the sample as a whole.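 Growth was measured after 48 h exposure to one concentration of compound in 96-well plates. Values under 10 count as active.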 Activity calls are given as the source filed them.

Experiments:
Assay in all cases: NCI-60 one-dose screen, 48 h (100 = growth as untreated, 0 = no growth, -100 = all killed)
Settings in all cases: 10 µM unless noted
SK-MEL-2 melanoma = test system: SK-MEL-2 melanoma
EKVX NSCLC = test system: EKVX NSCLC
SN12C renal = test system: SN12C renal
UO-31 renal = test system: UO-31 renal
TK-10 renal = test system: TK-10 renal
ACHN renal = test system: ACHN renal
CAKI-1 renal = test system: CAKI-1 renal
A498 renal = test system: A498 renal
CCRF-CEM leukemia = test system: CCRF-CEM leukemia
MOLT-4 leukemia = test system: MOLT-4 leukemia
SR leukemia = test system: SR leukemia
RPMI-8226 leukemia = test system: RPMI-8226 leukemia
OVCAR-8 ovarian = test system: OVCAR-8 ovarian
OVCAR-5 ovarian = test system: OVCAR-5 ovarian
OVCAR-4 ovarian = test system: OVCAR-4 ovarian
SK-OV-3 ovarian = test system: SK-OV-3 ovarian
IGROV1 ovarian = test system: IGROV1 ovarian
OVCAR-3 ovarian = test system: OVCAR-3 ovarian
HS 578T breast = test system: HS 578T breast
NCI/ADR-RES ovarian = test system: NCI/ADR-RES ovarian

Measured: growth

CN1CCN(c2ccc(Nc3ncc(C(N)=O)c(NCCCNC(=O)C4CCC4)n3)cc2)CC1
inactive: SK-MEL-2 melanoma 71.3% | EKVX NSCLC 99.2% | SN12C renal 36.3% | UO-31 renal 40.1% | TK-10 renal 39.8% | ACHN renal 61.8% | CAKI-1 renal 35.1% | A498 renal 137% | CCRF-CEM leukemia 14.2% | MOLT-4 leukemia 18% | SR leukemia 30.1% | RPMI-8226 leukemia 101% | OVCAR-8 ovarian 71.6% | OVCAR-5 ovarian 116% | OVCAR-4 ovarian 73.1% | SK-OV-3 ovarian 37.8% | IGROV1 ovarian 85.7% | OVCAR-3 ovarian 13.3% | HS 578T breast 67.2% | NCI/ADR-RES ovarian 105%

COc1cc(OC)cc(-c2ccc(-c3ccc(C(=N)N)cn3)s2)c1
active: CCRF-CEM leukemia 8.54% | SR leukemia 6.61% | RPMI-8226 leukemia -1.98% | OVCAR-3 ovarian 5.54%
inactive: SK-MEL-2 melanoma 104% | EKVX NSCLC 95.6% | SN12C renal 79.2% | UO-31 renal 94.2% | TK-10 renal 113% | ACHN renal 75% | CAKI-1 renal 69.8% | A498 renal 102% | MOLT-4 leukemia 49.3% | OVCAR-8 ovarian 17.8% | OVCAR-5 ovarian 89.8% | OVCAR-4 ovarian 28.4% | SK-OV-3 ovarian 82.2% | IGROV1 ovarian 78.4% | HS 578T breast 84.9% | NCI/ADR-RES ovarian 95.4%

COC1=CC(c2ccc[nH]2)=N/C1=C\c1[nH]c(C)c(C(=O)Oc2ccccc2)c1C
inactive: CCRF-CEM leukemia 18.6%
active: SK-MEL-2 melanoma -68.6% | EKVX NSCLC -19.9% | SN12C renal 0.383% | UO-31 renal -87.2% | TK-10 renal -6.73% | ACHN renal -90.3% | CAKI-1 renal -23.8% | A498 renal -46.7% | MOLT-4 leukemia 3.87% | SR leukemia 6.67% | RPMI-8226 leukemia -13.4% | OVCAR-8 ovarian -13.8% | OVCAR-5 ovarian -41.5% | OVCAR-4 ovarian -48.8% | SK-OV-3 ovarian 1.25% | IGROV1 ovarian -35.4% | OVCAR-3 ovarian -39.7% | HS 578T breast -27.5% | NCI/ADR-RES ovarian -3.96%

Cc1ccc(C(=O)Nc2ccc(CN3CCN(C)CC3)c(C(F)(F)F)c2)cc1C#Cc1cnc(N)cc1C#N
inactive: TK-10 renal 14.7% | OVCAR-5 ovarian 12.8%
active: SK-MEL-2 melanoma -43% | EKVX NSCLC -36.8% | SN12C renal -52.9% | UO-31 renal -55.7% | ACHN renal -85.7% | CAKI-1 renal -48% | A498 renal -37% | CCRF-CEM leukemia -8.11% | MOLT-4 leukemia -54.7% | SR leukemia -29.8% | RPMI-8226 leukemia -24.4% | OVCAR-8 ovarian -32.9% | OVCAR-4 ovarian 5.13% | SK-OV-3 ovarian -7.98% | IGROV1 ovarian -47.7% | OVCAR-3 ovarian -40.1% | HS 578T breast -23.5% | NCI/ADR-RES ovarian -27.3%

COc1ccc(C(=O)N/N=C/c2ccc(O)cc2O)cc1Nc1ccnc(C(F)(F)F)c1
inactive: SK-MEL-2 melanoma 61.5% | EKVX NSCLC 26.9% | SN12C renal 33.1% | UO-31 renal 30.4% | TK-10 renal 53.4% | ACHN renal 35.8% | CAKI-1 renal 39.3% | A498 renal 55.2% | MOLT-4 leukemia 23.4% | SR leukemia 35.3% | RPMI-8226 leukemia 41.7% | OVCAR-8 ovarian 23.1% | OVCAR-5 ovarian 46.3% | OVCAR-4 ovarian 31.7% | SK-OV-3 ovarian 19.7% | IGROV1 ovarian 26.8% | OVCAR-3 ovarian 78.5% | HS 578T breast 55.4% | NCI/ADR-RES ovarian 64%
active: CCRF-CEM leukemia 5.69%

COc1ccc(N2CCN(S(=O)(=O)c3oc(-c4ccccc4)nc3C#N)CC2)cc1
active: CCRF-CEM leukemia 4.32% | MOLT-4 leukemia 3.95% | SR leukemia 6.1%
inactive: SK-MEL-2 melanoma 72.4% | EKVX NSCLC 118% | SN12C renal 68.9% | UO-31 renal 85.9% | TK-10 renal 71.6% | ACHN renal 79.2% | CAKI-1 renal 107% | A498 renal 128% | RPMI-8226 leukemia 41.4% | OVCAR-8 ovarian 60.2% | OVCAR-5 ovarian 95.2% | OVCAR-4 ovarian 86.7% | SK-OV-3 ovarian 113% | IGROV1 ovarian 54.6% | OVCAR-3 ovarian 73.3% | HS 578T breast 104% | NCI/ADR-RES ovarian 91%

O=S(=O)(Nc1ccc(F)cc1)c1ccc(-c2cnc(C3CC3)o2)cc1
inactive: SK-MEL-2 melanoma 12.8% | EKVX NSCLC 44.4% | SN12C renal 35.5% | UO-31 renal 36.3% | TK-10 renal 32.4% | ACHN renal 32% | CAKI-1 renal 36.3% | A498 renal 14.1% | CCRF-CEM leukemia 10.5% | MOLT-4 leukemia 12.7% | SR leukemia 11.6% | RPMI-8226 leukemia 17.2% | OVCAR-8 ovarian 30.4% | OVCAR-5 ovarian 59.1% | OVCAR-4 ovarian 69.9% | SK-OV-3 ovarian 39.7% | IGROV1 ovarian 37.9% | OVCAR-3 ovarian 10.2% | HS 578T breast 14.1%
active: NCI/ADR-RES ovarian -0.888%
